# In PubChem BioAssay AID1794842 (National Center for Advancing Translational Sciences (NCATS), 2023):
# Out of some 2,800 compounds screened, fewer than 10 were called active. Calls come from the whole dose curve; as a rule, active = well fitted curve in the direction sought with a large enough effect; inconclusive = small, poorly fitted or top-dose-only effect, or another doubt; inactive = no such curve, though single readings can be large or run the other way. The list is a sample of the results.
# Molecular target: Metallo-beta-lactamase type 2 (Klebsiella pneumoniae) (UniProt C7C422)
# Sequence (C7C422 whole entry, looked up): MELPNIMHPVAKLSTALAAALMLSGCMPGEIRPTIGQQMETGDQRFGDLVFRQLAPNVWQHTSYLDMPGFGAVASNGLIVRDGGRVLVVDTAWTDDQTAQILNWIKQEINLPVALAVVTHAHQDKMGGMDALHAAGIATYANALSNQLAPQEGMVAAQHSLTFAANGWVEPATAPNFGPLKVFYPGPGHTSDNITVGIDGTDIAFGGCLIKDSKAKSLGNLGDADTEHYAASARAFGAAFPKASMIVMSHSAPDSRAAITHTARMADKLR
# Experiment: qHTS to identify inhibitors of the New Delhi Metallo-beta-lactamase (NDM): Meropenem screen against the machine-based learning selections. Note: % of control where 0% means no effect.
# Details: Purified NDM-1, meropenem hydrolysis, absorbance 300 nm; series mostly up to 38.4 µM; activity change, negative = inhibition: at the top concentration
# From the text: Assay Submitter (PI): James Inglese Ph.D., Patricia Dranchak Ph.D., Mahesh Aitha Ph.D. Assay Development and Screening Technology Laboratory (ADST) National Center for Advancing Translational Sciences (NCATS), Rockville, MD National Institute of Health (NIH), Bethesda, Maryland The metallo-beta-lactamases (MBL) are a main antibiotic resistance mechanism evolved by bacteria. There is an urgent clinical need for MBL inhibitors to mitigate this growing threat. To support a machine-based learning study, qHTS has been used to experimentally test inhibitors identified by prediction tools.
# PROTOCOL TABLE (as described by Inglese et al., 2007) SEQUENCE No. (e.g., 1, 2, 3, etc.); […] (e.g., enzyme, Incubation, Reagent, etc.); VALUE; DESCRIPTION Primary Screen 1; NDM-1; 4 uL of 3 nM enzyme [2 nM final] in 50 mM HEPES (pH 7.0), 1 uM […], 0.01% Tween20; Use BioRaptr to dispense into two sets of Aurora black, clear bottom high base 1536-well plates 2; Compounds; 23 nL; Use Pin Tool (Wako) to transfer DMSO control and library compounds in DMSO 3; Incubate; >30 min 4a; Reagent; 2 uL of 50 uM nitrocefin [16.7 uM final] to one set of assay plates 4b; Reagent; 2 uL of 150 uM meropenem [50 uM final] to second set of assay plates 5a; Incubate; 15 min 5b; Incubate; 30 min 6a; Detector; Absorbance at 485 nm (bandwidth = 5 nm, 25 flashes/well) on Tecan Infinity 6b; Detector; Absorbance at 300 nm (bandwidth = 5 nm, 25 flashes/well) on Tecan Infinity NOTES (numbers refer to sequence above) 1; Column 1 of each plate received assay buffer without enzyme and columns 2-48 received enzyme for a final assay concentration of 2 nM. 2; Control plate contained DMSO in columns 1, 2, 3, and 4. 3; Compound interaction with enzyme. 4; Nitrocefin and meropenem substrates were prepared in the same assay buffer as step 1 for a final assay concentration of 16.7 uM and 50 uM, respectively, and added to all wells across respective sets of assay plates. 5; Default reader settings were applied for absorbance read at 485 nm (nitrocefin) or 300 nm (meropenem), bandwidth = 5 nm, 25 flashes/well. References: Inglese J, Shamu CE, Guy RK. 2007. Reporting data from high-throughput screening of small-molecule libraries. Nat Chem Biol. doi:10.1038/nchembio0807-438 Yasgar A, Shinn P, Jadhav A, Auld D, Michael S, Zheng W, Austin CP, Inglese J, Simeonov A. 2008. Compound Management for Quantitative High-Throughput Screening. J Lab Autom 13:79 - 89. doi:10.1016/j.jala.2007.12.004
row,Structure (SMILES),"activity change, negative = inhibition"
1,Cc1ccccc1Nc1cnc2ccc(-c3cccc(CO)c3)nn12,63.5% [at 57.5 µM] (inactive)
2,COc1ccccc1C(O)c1nc(Nc2ccncc2)n[nH]1 (centres undefined),13.5% [at 57.5 µM] (inactive)
3,OC[C@]12CCCN[C@@H]1CCN(Cc1cccc(-c3ccccn3)c1)C2,1.81% (inactive)
4,COC(=O)c1ccc2c(c1)nc1n2[C@@H](CNC(=O)NC2CCCCC2)COC1,-0.992% [at 57.5 µM] (inactive)
5,COc1cccc(CN[C@@H]2CCC[C@@H](C(=O)NC3CCOCC3)CC(=O)N(C)C2)c1,1.5% [at 57.5 µM] (inactive)
6,COCCNC(=O)[C@H]1CCC[C@H]1NC(=O)c1ccc(OC)cc1,0.0448% (inactive)
7,CCS(=O)(=O)N1CCC(Cc2nc(-c3cccnc3)n[nH]2)C1 (centres undefined),0.912% (inactive)
8,C=CCc1cc(C2CC(=O)Nc3[nH]ncc32)cc(OCC)c1OC (centres undefined),1.43% (inactive)
9,O=C1CC(c2ccccc2)N(C(=O)C2CC2)CCCN(C(=O)NCc2ccccc2)CCN1 (centres undefined),0.78% (inactive)
10,O=C(NC[C@H]1OC[C@@H](NCc2cnc[nH]2)[C@@H]1O)C1CCCC1,10.9% [at 57.5 µM] (inactive)
11,COc1cccc(-c2cnc3[nH]cc(CC(=O)NCc4cccnc4)c3c2)c1,-0.122% [at 57.5 µM] (inactive)
12,Cn1ccc(NC(=O)c2cnc3c(c2)N([S+](=O)([O-])c2cccnc2)CCC3)n1,3.56% [at 57.5 µM] (inactive)
13,CCOc1cc(=O)n2c(c1C(=O)N1CCN(c3ccc(F)cc3)CC1)CCCC2,2.67% (inactive)
14,CC1=C[C@@H](CNC(=O)Cc2ccccc2)[C@H](C(C)C)C[C@H]1Cc1nc2ccncc2[nH]1,49.5% [at 57.5 µM] (inactive)
15,Oc1ccccc1CN1CCNc2cnc(-c3ccccc3)cc2C1,10.3% [at 57.5 µM] (inactive)
16,CN1C(=O)[C@@H]2C[C@@H](O)CN2C2(CN(CC3CCCCC3)C2)C1=O,-2.35% [at 57.5 µM] (inactive)
17,O=C(O)c1cccc(CN2CCN(c3ccc4nccn4n3)CC2)n1,52.5% (inactive)
18,CCn1ccc(C(=O)N2CC(c3nnc(-c4ccc(C)cc4)o3)C3(CCOCC3)C2)n1 (centres undefined),-0.487% (inactive)
19,O=C(Nc1ccsc1)N[C@H]1C[C@H]2C(=O)NC[C@@H](CCC(=O)N3CCCCC3)N2C1,6.97% [at 57.5 µM] (inactive)
20,O=C(Cc1ccccc1F)N1CCC(Oc2ncccc2C(=O)N2CCCCC2)C1 (centres undefined),-2.69% (inactive)
21,CC1=C[C@@H](CNCc2ccncc2)[C@H](C(C)C)C[C@H]1Cc1nnc(-c2ccc(C)cc2)o1,0.0973% [at 57.5 µM] (inactive)
22,Cc1ccccc1-c1[nH]nc2ncc(-c3ccccc3O)nc12,0.134% [at 57.5 µM] (inactive)

row,Structure (SMILES),"activity change, negative = inhibition"
1,CN1CCCC2(CCN(S(=O)(=O)c3ccc(F)c(F)c3F)C2)C1=O (centres undefined),-0.416% (inactive)
2,CN1CCC(N2CCC[C@H]2C(=O)NCc2cc3n(n2)CCCNC3)CC1,44.8% (inactive)
3,O=C(O)C1(Oc2ccc3ccccc3c2)CCN(Cc2ccsc2)CC1,-0.232% (inactive)
4,COc1cccc(CN2CCCC3(CCN(C(=O)c4ccc(OC)nc4OC)C3)C2)c1 (centres undefined),-0.954% (inactive)
5,COc1ccc(-c2noc([C@@H]3C[C@@H](O)CN3Cc3ncc[nH]3)n2)cc1,-1.76% [at 57.5 µM] (inactive)
6,CC(C)(O)CCc1cccc(C(=O)NCCNc2cccnc2)c1,6.29% (inactive)
7,COc1cccc(S(=O)(=O)N2C[C@@H](C)[C@](O)(C3CCC3)C2)c1,-1.22% (inactive)
8,O=C(O)[C@@H]1CN(C(=O)c2ccc(=O)[nH]c2)C[C@H]1c1ccc2c(c1)OCO2,4.89% (inactive)
9,COC[C@H]1CCCN1Cc1nc(C2(O)CCN(Cc3ccccc3O)CC2)cs1,38.3% [at 57.5 µM] (inactive)
10,O=C(NCc1ccccc1)N1CCCCC1c1nc(-c2cnccn2)n[nH]1 (centres undefined),32.3% (inactive)
11,CN1CC2(CCN(C(=O)c3ccccc3-c3nn[nH]n3)CC2)CC1C(=O)O (centres undefined),57.1% (inactive)
12,Nc1ccsc1C(=O)N[C@H](Cc1ccncc1)C1CC(O)C1 (some centres undefined),49.4% (inactive)
13,O=C(NC[C@H]1O[C@@H](CC(=O)N2CCOCC2)[C@H](O)[C@@H]1O)Nc1ccc(F)cc1F,8.7% [at 57.5 µM] (inactive)
14,CCn1nc(C)cc1C(=O)N1CCOC[C@H](Oc2cccnc2)C1,-2.79% [at 57.5 µM] (inactive)
15,O=c1n(-c2ccc([N+](=O)[O-])cc2)nc2n1CCN(Cc1cccc3ccccc13)C2,6.62% (inactive)
16,Cn1cccc1C(=O)N1CC[C@H](NC(=O)NC2CCCCC2)[C@H]1C(=O)N1CCC[C@@H]1C(N)=O,1.12% (inactive)
17,N#Cc1ccc(C(=O)N2C[C@@H]3C[C@H](C2)c2c(/C=C/c4ccc(Cl)cc4)ccc(=O)n2C3)cc1,-0.813% (inactive)
18,NC(=O)C1(N2CCCCC2)CCN(Cc2cc3n(n2)CCNC3)CC1,58.6% (inactive)
19,CC(C)(CO)CNC(=O)c1cnc2c(c1)N([S+](=O)([O-])c1cccnc1)CCC2,2.99% [at 57.5 µM] (inactive)
20,Cc1nn(C)c2ncc(C(=O)O)c(NC3CC(c4cc(=O)[nH]cn4)C3)c12 (centres undefined),7.09% (inactive)
21,Oc1cccc(CN2CCCC23CCN(c2ccc(C(F)(F)F)cn2)CC3)c1,-0.547% (inactive)
22,O=C(O)CCC(=O)N[C@H]1CCN2C(=O)c3cc(-c4ccc(Cl)cc4)ccc3NC(=O)[C@H]12,12.6% [at 57.5 µM] (inactive)
